# Where “and” joins values, the source holds several entries; their conditions need not be identical. Equal values may be shown once. Results filed as inconclusive are left out. Where a call stands in place of a potency, no number is given. Calls of active or inactive are those of the source. Unless noted, calls follow the shape of the dose curve; as a rule, active = well fitted curve in the direction sought with a large enough effect; inconclusive = small, poorly fitted or top-dose-only effect, or another doubt; inactive = no such curve, though single readings can be large; an effect the other way counts as inactive or inconclusive.
# Tests used:
# [1] = qHTS Assay for Identification of Small Molecule Agonists for NFkB Signaling Pathway. (AID 624478);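 also: compounds tested together with TNF alpha at its EC50 of 10 pM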
# How it was run: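 Assay medium contained 0.5% FBS and 10 mM HEPES pH 7.3. Compounds were added together with TNF alpha (10 pM final), incubated 5 h at 37 C, and the beta-lactamase signal was measured fluorometrically.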
# [2] = Cell Proliferation Assay against the TMD8 Cell Line (AID 651645); conditions: TMD8 DLBCL cell line proliferation/viability; at 46.1 µM (top of the series) unless noted;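 also: cells exposed to compound for 48 h before reading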
# How it was run: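 TMD8 ABC DLBCL cells, 500 per well in phenol red-free RPMI with 5% FBS, were treated with compound by pin transfer and incubated 48 hours at 37C, 5% CO2. Viability was read by CellTiter-Glo luminescence, normalised to DMSO (100%) and 9.2 uM bortezomib (0%).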
# [3] = Cell Proliferation Assay against the TMD8 Cell Line (Caspase readout at 16 hrs) (AID 651712)
# How it was run: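 16 h, 37 °C, TMD8 (500 cells/well), RPMI/5% FBS no phenol red; Caspase-Glo 3/7, 15 min RT, luminescence; %act: DMSO 0, bortezomib 9.2 uM final 100.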
# [4] = Cell Proliferation Assay against the TMD8 Cell Line (Caspase readout at 8 hrs) (AID 651713)
# How it was run: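 Luminescent caspase 3/7 assay; TMD8 cells, 8 h treatment at 37C, 5% CO2. Normalisation: DMSO 0%, 9.2 uM bortezomib 100%.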
# [5] = qHTS assay for small molecule agonists of the antioxidant response element (ARE) signaling pathway (AID 651741; active = well fitted activation curve with a large enough effect in the signal ratio; the % refers to the signal ratio; also: potency is read from the fitted curve at half-maximal effect)
# How it was run: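 Beta-lactamase reporter expression driven by the antioxidant response element in HepG2 cells was detected by fluorescence with LiveBLAzer B/G FRET substrate (2 h, room temperature) following 16 h compound treatment at 37 C.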
# [6] = qHTS assay for small molecule activators of the p53 signaling pathway (AID 651743; active = well fitted activation curve with a large enough effect in the signal ratio, not every such curve was filed as active; the % refers to the signal ratio); conditions: HCT-116 p53RE-bla, beta-lactamase FRET ratio, 16 h; activation: stronger effect = higher value
# How it was run: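 Here HCT-116 cells with an integrated p53-responsive beta-lactamase gene were incubated with compounds (16 hours, 37 C) after a 5-hour plating period; beta-lactamase activity was detected as fluorescence intensity via B/G FRET substrate.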
# [7] = qHTS assay for small molecule activators of the nuclear factor-kappa B (NF-kB) signaling pathway (AID 651749; active = well fitted activation curve with a large enough effect in the signal ratio; the % refers to the signal ratio); conditions: NF-kB-bla ME-180 cells, beta-lactamase FRET ratio, 16 h; stronger effect = higher value
# How it was run: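 Beta-lactamase reporter expression, controlled by NF-kB response elements in ME-180 cells, was quantified fluorometrically via FRET disruption; cells at 2,000/well had been incubated with 23 nL test compound for 16 hr.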
# [8] = qHTS assay for small molecule disruptors of the mitochondrial membrane potential - 1 hr assay (AID 651754; calls by dose curve; also: nearly all actives have a fitted effect of over 35% in size)
# How it was run: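 In this qHTS format, a 1 hr compound treatment of HepG2 cells precedes Mito-MPS staining, and membrane potential is judged from aggregate (red) against monomer (green) fluorescence intensity.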
# [9] = qHTS assay for small molecule disruptors of the mitochondrial membrane potential - 5 hr assay (AID 651755; calls by dose curve; also: nearly all actives have a fitted effect of over 40% in size)
# How it was run: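 Seed HepG2 overnight, add compound, incubate 5 hr at 37C and 5% CO2, stain 30 min with Mito-MPS, then measure monomer (490/535 nm) and aggregate (540/590 nm) fluorescence.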
# [10] = qHTS Assay for Identification of Small Molecule Antagonists for NFkB Signaling Pathway. (AID 624479; calls by dose curve;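 also: pathway stimulated with TNF alpha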)
smiles,measurement,setting,value
C[C@@H]1CCN(C(=O)CC#N)C[C@@H]1N(C)c1ncnc2[nH]ccc12,outcome,[1],inactive
same,viability (% of control),[2],76.9%
same,Potency,[3],inactive
same,Potency,[4],inactive
CC(C)=O,Potency,[5],inactive
same,activation,[6],-0.255% (inactive)
same,activation,[7],2.82% (inactive)
same,outcome,[8],inactive
same,outcome,[9],inactive
IC(I)I,Potency,[5],68.6 µM (active)
same,activation,[6],-2.94% (inactive) and -3.68% (inactive)
O=C(O)CN(CCN(CC(=O)O)CC(=O)O)CC(=O)O,activation,[6],-1.95% (inactive) and 0.161% (inactive)
CC1=CCC(C(C)(C)O)CC1 (stereo unspecified),activation,[6],-5.6% (inactive)
same,activation,[7],-1.34% (inactive)
Cc1ccccc1,Potency,[5],inactive
same,activation,[6],0.393% (inactive) and -4.17% (inactive)
same,outcome,[8],inactive
same,outcome,[9],inactive
O=C(O)CC/C=C\CC[C@H]1[C@@H](N2CCCCC2)[C@@H](O)C[C@@H]1OCc1ccc(-c2ccccc2)cc1,outcome,[1],inactive
same,Potency,[10],inactive
same,viability (% of control),[2],104%
same,Potency,[3],inactive
same,Potency,[4],inactive
CC(C)(C)NC(=O)[C@@H]1C[C@@H]2CCCC[C@@H]2CN1C[C@@H](O)[C@H](Cc1ccccc1)NC(=O)[C@H](CC(N)=O)NC(=O)c1ccc2ccccc2n1,outcome,[8],inactive
same,outcome,[9],inactive
CC(NC(=O)Cc1cc(F)cc(F)c1)C(=O)NC(C(=O)OC(C)(C)C)c1ccccc1 (stereo unspecified),outcome,[1],inactive
same,Potency,[10],inactive
same,viability (% of control),[2],90.6%
same,Potency,[3],inactive
same,Potency,[4],inactive
CCCCC(CC)COC(=O)CC(C(=O)OCC(CC)CCCC)S(=O)(=O)O (stereo unspecified),Potency,[5],43.3 µM (active)
same,activation,[6],1.7% (inactive)
same,activation,[7],-3.42% (inactive)
CCCCCCCC(=O)O,Potency,[5],inactive
same,activation,[6],-2.15% (inactive) and 0.705% (inactive)
CC1(C)C(C=C(Cl)Cl)C1C(=O)OCc1cccc(Oc2ccccc2)c1 (stereo unspecified),activation,[6],-1.26% (inactive) [middle of 4 runs]
CCCCCCCCCCCCCCCCCCOP(=O)([O-])OC1CC[N+](C)(C)CC1,outcome,[1],inactive
same,Potency,[10],inactive
same,viability (% of control),[2],102% [at 29.8 µM]
same,Potency,[3],inactive
same,Potency,[4],inactive
